Here are results for 40 compounds from PubChem BioAssay (NCI).

Compounds without any hit were thinned out: in the full panel of roughly 83,000, 20% have a hit.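 Plates (96-well) were seeded with cells, treated with compound at one concentration, and incubated for 48 hours before percent growth was determined.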 Unmarked numbers belong to inactive results. Active and inactive are the calls of the source.

The test system of this assay is SN12C renal. Briefly: NCI-60 one-dose screen, 48 h (100 = growth as untreated, 0 = no growth, -100 = all killed). Particulars: 10 µM unless noted. How it is done:
Growth inhibition of the SN12C human tumor cell line is measured as a screen for anti-cancer activity. Cells are grown in 96 well plates and exposed to the test compound for 48 hours. Compounds are tested at a single concentration, which is 10^-5 M for most compounds. The reported endpoint is percent growth (GI% or GIPRCNT), where numbers from 0 - 100% represent growth inhibition, and numbers from -100% - 0 represent cell death. For example, a value of 40 represents 60% growth inhibition. A value of 0 means no net growth occurred over the course of the experiment. A value of -40 indicates 40% of cells at the beginning of the experiment died by the end of the experiment. A value of -100 means all cells are dead at the end of the experiment.
NCI-60 Human Tumor Cell Lines Screen was performed using the standard one-dose NCI protocol, which is described in more detail at https://dtp.cancer.gov/discovery_development/nci-60/default.htm.
Compounds with GIPRCNT values below 10 were considered active. Activity score was based on GIPRCNT using the following formula: […]
Score is 0 for GIPRCNT values of 100 or above, 50 for GIPRCNT values of 0, and 100 for GIPRCNT values of -100.
For `CN1CCC(OC2c3ccccc3CCc3ccccc32)CC1`, the growth is 93.9%.
The same measure for `CCOc1ccc(-c2cnnn2-c2nonc2-n2cccc2)cc1`: 40.1%.
The same measure for `Clc1ccc(C2=Nc3cccc4cccc(c34)N2)cc1Cl`: 110%; for `CC1=C(C/C=C(\C)CCC[C@H](C)CCC[C@H](C)CCCC(C)C)C(=O)c2ccccc2C1=O`: 99.7%.
The figure for `COC(=O)[C@@]12CC[C@@H](C)[C@]3(C[C@@H](c4ccoc4)OC3=O)[C@H]1CC[C@@H]1O[C@@]12C` is 98.8%.
Consider `C=C(C)COC(=O)c1ccccc1C(=O)OCC1(C)CO1` (stereo not given), for which the growth is 95.9%.
The figure for `CCOC(=O)c1cc2c(n(C)c1=O)-c1cnn(-c3ccc(OC)cc3)c1CC2` is 99.8%; for `COc1ccccc1/C=C/C(=O)/C=C/c1ccccc1O` it is -18.7% (active).
For the compound `Cn1c2ccc(Cl)cc2c2nn(C(=O)c3ccccc3)c(=O)nc21`, the growth was 103%.
The figure for `O=c1oc2ccccc2cc1-c1csc(N=Nc2c(O)[nH]c3ccc(Cl)cc23)n1` is 100%; for `COc1ccc(-c2[nH]ncc2Nc2cc(OC)c(OC)c(OC)c2)cc1` it is 45.4%; for `COc1ccc(S(=O)(=O)c2ccc(C(N)=O)cc2)cc1NC(=O)c1[nH]c(C)c2c1CCCCC2=O` it is 76.7%.
As for `OB(O)c1ccccc1`, the growth is 112%.
The figure for `Cn1c(=O)c(S(=O)(=O)c2ccccc2)cc2ccc3c(cnn3-c3ccc(Cl)cc3)c21` is 86.6%; for `Cc1nc2cc(Nc3nc(N4CCOCC4)nc(N4CCN(C)CC4)n3)ccc2n1Cc1ccccc1` it is 101%; for `COc1ccc(-n2ncc3c4nc(OC)c(S(=O)(=O)c5ccccc5)cc4ccc32)cc1` it is 93%.
The figure for `NC(=O)c1cc(I)ccc1NC(=O)COc1ccccc1` is 37.4%.
The same measure for `Cn1c2ccccc2c2nn(C(=O)c3ccccc3)c(=O)nc21`: 102%; for `O=[N+]([O-])c1cc2c(cc1Br)-c1ccccc1C2`: 85.1%.
For `Cc1ccc(C2SCC(=O)N2NC(=O)c2[nH]c3ccc(F)cc3c2-c2ccccc2)cc1` (stereo not given), the growth is 95.8%.
The figure for `COC(=O)CCC(=O)c1ccccc1` is 103%.
Consider `COc1ccc(-c2nc3sccn3c2/C=C/C(=O)c2cc(OC)c(OC)c(OC)c2)cc1OC`, for which the growth was 40.3%.
The figure for `CON=C1C[C@]2(C[C@@H]3C[C@@H](C/C=C(\C)C[C@@H](C)/C=C/C=C4\CO[C@@H]5[C@H](O)C(C)=C[C@@H](C(=O)O3)[C@]45O)O2)O[C@H](/C(C)=C/C(C)C)[C@H]1C` is 55%.
The same measure for `COc1cc(/C=C2\C(=O)N(c3c(Cl)cccc3Cl)c3ccccc32)cc(OC)c1O`: 50%.
On to `O=C(NCc1ccc(F)cc1)C1CN(c2ccc(Cl)cc2)N(c2ccc(Cl)cc2)C1=O` (stereo not given), for which the growth was 83%.
The same measure for `Cc1c(C)n(CC(O)CNC2CCCCC2C)c2ccccc12` (stereo not given): -41.9% (active); for `Cc1nc2ccc(Cl)cc2n1C`: 101%.
The figure for `Clc1nc(-c2ccccn2)nc2sc3c(c12)CCCCCC3` is 84.9%.
The figure for `CCOC(=O)c1sc(NC(=O)CN2CCC(Cc3ccccc3)CC2)nc1C` is 106%.
For `CC(C)(C)[Si](C)(C)OC1[C@@H](CNC(=O)NC(=O)CCl)O[C@@H](n2cnc3c(N)ncnc32)[C@H]1O[Si](C)(C)C(C)(C)C` (stereo not given in full), the growth was -81.9% (active).
The figure for `CCOC(=O)C1=C(C)N2C(=NC3=C(CCCC/C3=C\c3ccccc3)C2c2ccccc2)S1` (stereo not given) is 101%; for `COc1cc(/C=C/C(=O)C(=Cc2ccc(F)c(F)c2)C(=O)/C=C/c2ccc(O)c(OC)c2)ccc1O` it is 31.2%.
`CC(C)(C)[Si](C)(C)OC1[C@@H](COC(N)=O)O[C@@H](n2cnc3c(N)ncnc32)[C@H]1O[Si](C)(C)C(C)(C)C` (stereo not given in full): the growth was 102%.
The figure for `NC(=O)c1cc(Cl)ccc1NC(=O)COc1ccccc1` is 64.3%; for `CCCN(CCC)c1ccc(/C=C/c2ccc3cc(OCC)ccc3n2)cc1` it is 90.7%; for `CCN(c1ccc(C(=O)N2CCN(c3ccccc3)CC2)cc1)S(C)(=O)=O` it is 103%.
The figure for `COc1cc(/C=C/c2cc(/C=C/c3ccc(O)c(OC)c3)n(-c3ccccc3)n2)ccc1O` is -3.11% (active).
On to `COC(=O)c1c2c(c(C)[n+]([O-])c1C)C(=O)C=C(NCc1ccc(Cl)cc1)C2=O`, for which the growth was -84.9% (active).
The figure for `CCOC(=O)c1cnn(CC(O)c2ccc(F)cc2)c1NC(=O)Nc1ccccc1F` (stereo not given) is 106%; for `C(=C\c1ccccc1)/CN1CCN(C(c2ccccc2)c2ccccc2)CC1` it is 90.4%.
